More than one record can exist for a structure, and the calls need not agree. Calls of active or inactive are those of the source. Rule for the calls: active = hit-call score of the fitted dose curve at least 0.9, where 1 is the maximum; inactive = score below 0.9.
Assays:
[1] = ATG_GLI_CIS: Attagene CIS-FACTORIAL HepG2 Assay for human Zinc Finger Protein GLI1 (AID 2282945); settings: HepG2, Attagene cis-factorial reporter mRNA, GLI element; actives raise or lower the signal
In short: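 HepG2 cells transiently transfected with cis-promoter multiplexed reporter units report endogenous transcription factor activity. After 24 h chemical exposure, reporter mRNA was quantified by RT-PCR, 6-FAM labelling, HpaI digestion and capillary electrophoresis, with bidirectional fitting against DMSO.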

[2] = ATG_GRE_CIS: Attagene CIS-FACTORIAL HepG2 Assay for human Glucocorticoid Response Elements (GRE) (AID 2282947); settings: HepG2 GRE cis-reporter, Attagene multiplex mRNA; actives raise or lower the signal
In short: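 HepG2 cells transiently transfected with multiple cis-promoter reporter units measure endogenous TF activity; 24 h compound exposure. Reporter mRNA quantified by RT-PCR, FAM labelling, HpaI digestion and capillary electrophoresis; bidirectional fit vs DMSO baseline.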

[3] = ATG_ISRE_CIS: Attagene CIS-FACTORIAL HepG2 Assay for human Interferon Regulatory Factor 1 (IRF1) binding to an Interferon-Stimulated Response Element (ISRE) (AID 2282948); settings: HepG2 ISRE cis-reporter (Attagene), mRNA transcription readout; actives raise or lower the signal
In short: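 Cell-based cis-reporter assay; HepG2; 24 h exposure; reporter mRNA by RT-PCR plus capillary electrophoresis fluorescence; activity in either direction scored relative to DMSO.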

[4] = ATG_M_32_CIS: Attagene CIS-FACTORIAL HepG2 Assay for M32 Transcription Factor (Internal Marker) (AID 2282949); settings: HepG2 Attagene cis-factorial M32 reporter, mRNA; actives raise or lower the signal;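 note: background control marker of the multiplexed CIS panel rather than a real target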
In short: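 Internal background marker read-out: RT-PCR/capillary electrophoresis fluorescence of reporter transcripts from transiently transfected HepG2 cells after 24 h chemical exposure. Activity fitted bidirectionally relative to DMSO negative control.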

[5] = ATG_M_06_CIS: Attagene CIS-FACTORIAL HepG2 Assay for M06 Transcription Factor (Internal Marker) (AID 2282950); settings: HepG2 Attagene CIS-FACTORIAL M06 internal marker reporter; actives raise or lower the signal
In short: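 Measured 24 h post-dosing in transiently transfected HepG2 cells, this internal-marker endpoint reports reporter mRNA via RT-PCR with fluorescent primer extension and capillary electrophoresis. DMSO served as negative control and baseline for bidirectional fitting.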

[6] = biological target: Hypoxia-inducible factor 1-alpha (Homo sapiens) (UniProt Q16665); assay: ATG_HIF1a_CIS: Attagene CIS-FACTORIAL HepG2 Assay for human Hypoxia Inducible Factor 1 (HIF1A) (AID 2282951); settings: HepG2 Attagene cis-factorial HIF1a reporter transcription; actives raise or lower the signal
Sequence of Hypoxia-inducible factor 1-alpha (Homo sapiens) (Q16665 whole entry, looked up): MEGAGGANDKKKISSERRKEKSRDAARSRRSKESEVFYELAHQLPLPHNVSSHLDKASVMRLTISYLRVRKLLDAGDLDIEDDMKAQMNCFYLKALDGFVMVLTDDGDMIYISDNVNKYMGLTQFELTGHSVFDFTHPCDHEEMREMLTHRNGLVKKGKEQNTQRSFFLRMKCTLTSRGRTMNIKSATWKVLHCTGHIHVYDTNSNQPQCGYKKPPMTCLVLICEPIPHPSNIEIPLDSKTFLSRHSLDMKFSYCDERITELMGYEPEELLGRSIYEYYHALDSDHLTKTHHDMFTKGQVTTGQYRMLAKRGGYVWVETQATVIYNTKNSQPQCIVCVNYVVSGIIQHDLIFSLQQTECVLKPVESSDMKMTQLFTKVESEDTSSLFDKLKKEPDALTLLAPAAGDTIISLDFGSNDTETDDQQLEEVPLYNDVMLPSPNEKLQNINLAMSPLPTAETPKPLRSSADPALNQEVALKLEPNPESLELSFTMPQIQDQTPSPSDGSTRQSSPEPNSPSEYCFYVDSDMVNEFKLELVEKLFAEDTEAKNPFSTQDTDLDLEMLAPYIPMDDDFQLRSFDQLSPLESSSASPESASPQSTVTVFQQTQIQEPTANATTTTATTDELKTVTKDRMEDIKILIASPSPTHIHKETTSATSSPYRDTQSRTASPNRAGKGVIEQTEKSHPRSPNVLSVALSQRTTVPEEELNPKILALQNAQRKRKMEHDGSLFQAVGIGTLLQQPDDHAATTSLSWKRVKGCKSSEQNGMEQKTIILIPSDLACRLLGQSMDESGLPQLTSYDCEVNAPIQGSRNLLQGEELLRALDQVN
In short: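 Cis-element reporter constructs were transiently transfected into HepG2 cells, which were treated for 24 h; reporter RNA was reverse-transcribed, amplified, labelled and resolved by capillary electrophoresis.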

[7] = biological target: Paired box protein Pax-6 (Homo sapiens) (UniProt P26367); assay: ATG_Pax6_CIS: Attagene CIS-FACTORIAL HepG2 Assay for human Paired Box 6 (PAX6) (AID 2282956); settings: HepG2 CIS-FACTORIAL PAX6 reporter transcription, RNA readout; actives raise or lower the signal
Sequence of Paired box protein Pax-6 (Homo sapiens) (P26367 whole entry, looked up): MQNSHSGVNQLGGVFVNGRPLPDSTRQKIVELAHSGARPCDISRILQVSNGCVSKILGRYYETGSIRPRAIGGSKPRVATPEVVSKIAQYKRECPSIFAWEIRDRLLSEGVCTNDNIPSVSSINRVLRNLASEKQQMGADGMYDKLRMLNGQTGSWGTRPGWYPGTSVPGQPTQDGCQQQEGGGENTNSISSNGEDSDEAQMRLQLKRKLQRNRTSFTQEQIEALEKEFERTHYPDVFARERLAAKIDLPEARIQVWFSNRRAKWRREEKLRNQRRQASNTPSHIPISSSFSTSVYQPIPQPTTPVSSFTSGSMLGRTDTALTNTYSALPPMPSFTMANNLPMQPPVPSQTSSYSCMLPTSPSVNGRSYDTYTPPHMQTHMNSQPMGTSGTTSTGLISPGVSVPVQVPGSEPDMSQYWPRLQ
In short: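 Multiplexed cis-reporter HepG2 system; 24 h treatment; reporter mRNA read by RT-PCR/CE fluorescence; bidirectional fit vs DMSO.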

[8] = ATG_PXRE_CIS: Attagene CIS-FACTORIAL HepG2 Assay for human Pregnane X Receptor Element (PXRE) (AID 2282957); settings: HepG2 Attagene CIS-FACTORIAL PXRE reporter, mRNA; actives raise or lower the signal
In short: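 Cis-element reporter mRNA in human hepatoma HepG2 cells is measured 24 h post-dosing by RT-PCR, primer-extension labeling and capillary electrophoresis; gain or loss of signal is fitted relative to DMSO.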

[9] = ATG_Sox_CIS: Attagene CIS-FACTORIAL HepG2 Assay for human SRY-box transcription factor (SOX) (AID 2282960); settings: HepG2 Attagene cis-factorial SOX reporter, mRNA; actives raise or lower the signal
In short: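 Fluorescence-labelled cDNA fragments from reporter transcripts, sized by CE, give the signal. Cells: HepG2, transiently transfected with cis-regulated reporter units. Exposure 24 h; DMSO negative control; bidirectional curve fitting.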

[10] = biological target: Transcription factor Sp1 (Homo sapiens) (UniProt P08047); assay: ATG_Sp1_CIS: Attagene CIS-FACTORIAL HepG2 Assay for human Specificity Protein 1 (Sp1) (AID 2282961); settings: HepG2 Sp1 cis-reporter transcription, actives raise or lower the signal
Sequence of Transcription factor Sp1 (Homo sapiens) (P08047 whole entry, looked up): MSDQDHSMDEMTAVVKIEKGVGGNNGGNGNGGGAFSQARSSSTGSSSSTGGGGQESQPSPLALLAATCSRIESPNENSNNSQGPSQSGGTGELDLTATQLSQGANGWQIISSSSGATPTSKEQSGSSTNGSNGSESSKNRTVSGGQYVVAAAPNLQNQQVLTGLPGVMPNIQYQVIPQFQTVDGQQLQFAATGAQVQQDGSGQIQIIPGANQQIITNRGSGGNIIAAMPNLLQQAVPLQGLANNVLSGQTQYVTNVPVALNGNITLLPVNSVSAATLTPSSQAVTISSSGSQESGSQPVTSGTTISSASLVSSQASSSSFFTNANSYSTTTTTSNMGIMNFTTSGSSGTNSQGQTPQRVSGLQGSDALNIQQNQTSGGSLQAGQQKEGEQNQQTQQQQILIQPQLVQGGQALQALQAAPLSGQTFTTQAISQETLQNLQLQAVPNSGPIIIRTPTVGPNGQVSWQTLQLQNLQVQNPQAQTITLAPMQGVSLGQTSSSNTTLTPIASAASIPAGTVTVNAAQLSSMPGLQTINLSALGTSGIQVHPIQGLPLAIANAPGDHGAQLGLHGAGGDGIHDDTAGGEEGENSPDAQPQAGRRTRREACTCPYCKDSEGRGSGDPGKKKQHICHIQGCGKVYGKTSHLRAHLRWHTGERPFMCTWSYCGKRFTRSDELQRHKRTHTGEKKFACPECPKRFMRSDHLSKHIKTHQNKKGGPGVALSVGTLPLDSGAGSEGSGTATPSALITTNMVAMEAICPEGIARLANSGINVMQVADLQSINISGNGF
In short: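 Chemicals are dosed onto HepG2 cells transfected with multiple cis-promoter reporter constructs, and after 24 h reporter RNA is reverse-transcribed, PCR-amplified and resolved by capillary electrophoresis for fluorescence quantitation; activity is scored up or down against DMSO.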

[11] = ATG_SREBP_CIS: Attagene CIS-FACTORIAL HepG2 Assay for human Sterol Regulatory Element Binding (SREBP) (AID 2282962); settings: HepG2 Attagene cis-factorial SREBP reporter, mRNA; actives raise or lower the signal
In short: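 mRNA induction of transfected cis-promoter reporters in HepG2 cells, 24 h post-dose. Detection: RT-PCR with 6-FAM-labelled products, HpaI digest, capillary electrophoresis. DMSO served as negative control and baseline.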

[12] = biological target: Signal transducer and activator of transcription 3 (Homo sapiens) (UniProt P40763); assay: ATG_STAT3_CIS: Attagene CIS-FACTORIAL HepG2 Assay for human Signal Transducer and Activator of Transcription 3 (STAT3) (AID 2282963); settings: HepG2, Attagene cis-factorial STAT3 reporter transcription; actives raise or lower the signal
Sequence of Signal transducer and activator of transcription 3 (Homo sapiens) (P40763 whole entry, looked up): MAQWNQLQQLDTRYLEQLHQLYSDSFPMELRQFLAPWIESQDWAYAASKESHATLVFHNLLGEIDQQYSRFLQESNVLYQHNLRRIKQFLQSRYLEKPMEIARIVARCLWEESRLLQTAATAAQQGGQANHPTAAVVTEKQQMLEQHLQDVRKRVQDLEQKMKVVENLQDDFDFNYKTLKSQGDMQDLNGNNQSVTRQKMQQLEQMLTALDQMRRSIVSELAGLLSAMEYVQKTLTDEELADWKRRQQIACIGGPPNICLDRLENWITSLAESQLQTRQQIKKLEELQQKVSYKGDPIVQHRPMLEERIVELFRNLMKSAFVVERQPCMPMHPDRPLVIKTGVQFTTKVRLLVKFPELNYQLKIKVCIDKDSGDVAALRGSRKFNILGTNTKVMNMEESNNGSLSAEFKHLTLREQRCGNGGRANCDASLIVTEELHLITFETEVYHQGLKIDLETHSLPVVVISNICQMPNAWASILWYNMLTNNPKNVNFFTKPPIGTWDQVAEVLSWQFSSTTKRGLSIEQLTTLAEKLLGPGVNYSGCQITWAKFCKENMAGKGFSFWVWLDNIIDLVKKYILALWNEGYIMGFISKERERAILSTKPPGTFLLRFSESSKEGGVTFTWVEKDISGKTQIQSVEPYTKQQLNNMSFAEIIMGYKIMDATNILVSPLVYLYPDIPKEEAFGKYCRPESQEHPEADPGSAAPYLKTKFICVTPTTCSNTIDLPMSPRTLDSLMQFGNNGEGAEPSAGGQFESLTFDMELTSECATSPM
In short: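 HepG2 cells transiently transfected with cis-element-driven multiple reporter transcription units; after 24 h chemical exposure, reporter mRNA measured by RT-PCR, 6-FAM primer-extension labelling, HpaI digestion and capillary electrophoresis. Bidirectional fitting versus DMSO baseline.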

[13] = ATG_TA_CIS: Attagene CIS-FACTORIAL HepG2 Assay for human TA Basal Promoter (AID 2282964); settings: HepG2 Attagene CIS-factorial TA basal promoter reporter; actives raise or lower the signal
In short: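 Cis-factorial format in HepG2: reporters report endogenous factors, not chimeric Gal4 fusions. After 24 h treatment, reporter transcripts were measured by RT-PCR-capillary electrophoresis fluorescence, analysed bidirectionally versus DMSO.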

[14] = biological target: Bile acid receptor (Homo sapiens) (UniProt Q96RI1); assay: ATG_IR1_CIS: Attagene CIS-FACTORIAL HepG2 Assay for human Nuclear Receptor Subfamily 1 Group H Member 4 (NR1H4), IR1 submotif (AID 2282946); settings: IR1 reporter transcription, actives raise or lower the signal
Sequence of Bile acid receptor (Homo sapiens) (Q96RI1 whole entry, looked up): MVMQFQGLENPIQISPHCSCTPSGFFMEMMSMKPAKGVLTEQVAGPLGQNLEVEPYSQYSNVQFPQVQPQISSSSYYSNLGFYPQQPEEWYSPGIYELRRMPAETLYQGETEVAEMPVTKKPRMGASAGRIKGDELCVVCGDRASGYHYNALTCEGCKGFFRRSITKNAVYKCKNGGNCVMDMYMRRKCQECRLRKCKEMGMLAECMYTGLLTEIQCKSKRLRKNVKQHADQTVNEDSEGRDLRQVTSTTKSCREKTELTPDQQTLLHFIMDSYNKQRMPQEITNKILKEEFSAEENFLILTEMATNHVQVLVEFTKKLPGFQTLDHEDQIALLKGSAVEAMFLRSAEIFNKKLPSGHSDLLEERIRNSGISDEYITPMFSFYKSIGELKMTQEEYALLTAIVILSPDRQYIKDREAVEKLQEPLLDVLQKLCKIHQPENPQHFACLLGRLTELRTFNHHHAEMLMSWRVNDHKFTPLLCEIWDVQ
In short: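 Transient MRTU transfection, HepG2; 24 h dosing; RNA → RT-PCR → 6-FAM primer extension → HpaI digest → capillary electrophoresis fluorescence. Gain/loss of signal fitted relative to DMSO.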

[15] = biological target: Heat shock factor protein 1 (Homo sapiens) (UniProt Q00613); assay: ATG_HSE_CIS: Attagene CIS-FACTORIAL HepG2 Assay for human Heat Shock Transcription Factor 1 (HSE) (AID 2282953); settings: HepG2 HSE cis-reporter, Attagene RNA transcription; actives raise or lower the signal
Sequence of Heat shock factor protein 1 (Homo sapiens) (Q00613 whole entry, looked up): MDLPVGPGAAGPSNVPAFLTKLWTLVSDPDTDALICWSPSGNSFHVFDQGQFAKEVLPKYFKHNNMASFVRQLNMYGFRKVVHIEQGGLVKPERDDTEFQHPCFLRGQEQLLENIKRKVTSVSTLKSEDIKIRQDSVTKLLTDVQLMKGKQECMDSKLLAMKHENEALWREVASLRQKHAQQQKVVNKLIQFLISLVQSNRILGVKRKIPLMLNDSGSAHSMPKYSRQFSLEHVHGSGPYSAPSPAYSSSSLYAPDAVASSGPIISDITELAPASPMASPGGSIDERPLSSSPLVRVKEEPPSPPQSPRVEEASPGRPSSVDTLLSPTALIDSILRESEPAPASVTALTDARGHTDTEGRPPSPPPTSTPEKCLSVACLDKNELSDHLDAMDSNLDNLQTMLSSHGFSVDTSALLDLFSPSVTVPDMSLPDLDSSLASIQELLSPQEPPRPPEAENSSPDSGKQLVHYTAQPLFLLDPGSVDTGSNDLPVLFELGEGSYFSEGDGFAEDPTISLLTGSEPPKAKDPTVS
In short: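 Reporter mRNA induction in HepG2 is measured 24 h after dosing, using transiently transfected multiplexed cis-regulated reporter units. Signal comes from capillary electrophoresis of labelled RT-PCR products, with DMSO as negative control.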

[16] = ATG_PPRE_CIS: Attagene CIS-FACTORIAL HepG2 Assay for human Peroxisome Proliferator-activated Response Element (PPRE) (AID 2282958); settings: HepG2 PPRE cis-element reporter, Attagene transcription factor profiling; actives raise or lower the signal
In short: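 DMSO served as negative control and baseline for bidirectional curve fitting. Signal came from PPRE-regulated reporter mRNA in HepG2 cells, measured 24 h post-dosing by RT-PCR, 6-FAM primer extension and capillary electrophoresis.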

[17] = ATG_RORE_CIS: Attagene CIS-FACTORIAL HepG2 Assay for human RAR-related Orphan Receptor Element (RORE) (AID 2282959); settings: HepG2 Attagene cis-factorial RORE reporter, mRNA; actives raise or lower the signal
In short: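 Transfect HepG2 with MRTUs; treat 24 h; extract RNA; RT with oligo(dT); PCR with reporter-specific primers; 6-FAM primer extension; HpaI digest 2 h at 37 C; capillary electrophoresis. Fit vs DMSO, bidirectional.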

[18] = ATG_MRE_CIS: Attagene CIS-FACTORIAL HepG2 Assay for human Metal Responsive Element (MRE) (AID 2282954); settings: HepG2 MRE cis-reporter transcription, Attagene multiplex; actives raise or lower the signal
In short: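 HepG2 cells transiently transfected with multiple cis-element reporter units measure endogenous MTF1-driven transcription. After 24 h compound exposure, reporter mRNA is quantified by RT-PCR with 6-FAM labelling, HpaI digestion and capillary electrophoresis; bidirectional fits versus DMSO.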

[19] = ATG_PBREM_CIS: Attagene CIS-FACTORIAL HepG2 Assay for human Phenobarbital-responsive Enhancer Module (PBREM) (AID 2282955); settings: HepG2 PBREM cis-reporter, Attagene multiplexed transcription; actives raise or lower the signal
In short: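 Multiplexed cis-reporter readout in human hepatoma HepG2 cells; PBREM-regulated transcript quantified after 24 h exposure by fluorescent RT-PCR fragment analysis. Signal changes up or down fitted relative to DMSO.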

Compound: COCC(C)O (centres undefined)
- outcome [1]: inactive
- outcome [2]: inactive
- outcome [3]: inactive
- outcome [4]: inactive
- outcome [5]: inactive
- outcome [6]: inactive
- outcome [7]: inactive
- outcome [8]: inactive
- outcome [9]: inactive
- outcome [10]: inactive
- outcome [11]: inactive
- outcome [12]: inactive
- outcome [13]: inactive

Compound: CC(O)CO (centres undefined)
- outcome [1]: inactive
- outcome [14]: inactive
- outcome [2]: inactive
- outcome [3]: inactive
- outcome [4]: inactive
- outcome [5]: inactive
- outcome [6]: inactive
- outcome [15]: inactive
- outcome [7]: inactive
- outcome [8]: inactive
- outcome [16]: inactive
- outcome [17]: inactive
- outcome [9]: inactive
- outcome [10]: inactive
- outcome [11]: inactive
- outcome [12]: inactive
- outcome [13]: inactive

Compound: CC(C)(C)c1ccc(O)c(C(C)(C)C)c1
- outcome [1]: inactive
- AC50 [14]: 5.79 µM (active)
- outcome [2]: inactive
- outcome [3]: inactive
- outcome [4]: inactive
- outcome [5]: inactive
- outcome [6]: inactive
- outcome [15]: inactive
- outcome [18]: inactive
- outcome [19]: inactive
- outcome [7]: inactive
- AC50 [8]: 7.21 µM (active)
- outcome [17]: inactive
- outcome [9]: inactive
- outcome [10]: inactive
- outcome [11]: inactive
- outcome [12]: inactive
- outcome [13]: inactive

Compound: CN(C)C=O
- outcome [1]: inactive
- outcome [14]: inactive
- outcome [3]: inactive
- outcome [4]: inactive
- outcome [5]: inactive
- outcome [6]: inactive
- outcome [15]: inactive
- outcome [18]: inactive
- outcome [19]: inactive
- outcome [7]: inactive
- outcome [8]: inactive
- outcome [17]: inactive
- outcome [9]: inactive
- outcome [10]: inactive
- outcome [11]: inactive
- outcome [12]: inactive
- outcome [13]: inactive

Compound: CCOC(=O)CC(O)(CC(=O)OCC)C(=O)OCC
- outcome [1]: inactive
- outcome [2]: inactive
- outcome [3]: inactive
- outcome [4]: inactive
- outcome [5]: inactive
- outcome [6]: inactive
- outcome [15]: inactive
- outcome [18]: inactive
- outcome [19]: inactive
- outcome [7]: inactive
- AC50 [8]: 50.4 µM (active)
- outcome [8]: inactive
- outcome [17]: inactive
- outcome [9]: inactive
- outcome [10]: inactive
- outcome [11]: inactive
- outcome [12]: inactive
- outcome [13]: inactive

Compound: CC(O)C(=O)O (centres undefined)
- outcome [1]: inactive
- outcome [14]: inactive
- outcome [3]: inactive
- outcome [4]: inactive
- outcome [5]: inactive
- outcome [6]: inactive
- outcome [15]: inactive
- outcome [18]: inactive
- outcome [19]: inactive
- outcome [7]: inactive
- outcome [8]: inactive
- outcome [17]: inactive
- outcome [9]: inactive
- outcome [10]: inactive
- outcome [11]: inactive
- outcome [12]: inactive
- outcome [13]: inactive

Compound: CCCOc1sc(C(=O)N2CCC(c3cc(CN)ccc3F)CC2)c(C)c1Br
- outcome [1]: inactive
- AC50 [14]: 1.12 µM (active)
- outcome [2]: inactive
- outcome [3]: inactive
- outcome [4]: inactive
- outcome [5]: inactive
- AC50 [6]: 3.7 µM (active)
- outcome [15]: inactive
- outcome [18]: inactive
- outcome [19]: inactive
- outcome [7]: inactive
- AC50 [8]: 2.09 µM (active)
- outcome [16]: inactive
- outcome [17]: inactive
- outcome [9]: inactive
- outcome [10]: inactive
- AC50 [11]: 3.7 µM (active)
- outcome [12]: inactive
- outcome [13]: inactive

— PubChem BioAssay (EPA / NIEHS)
